Assay results: PubChem BioAssay (NCI)
Where “and” joins values, the source holds several entries; their conditions need not be identical. Identical values can stand only once. This is part of a sample that, as a whole, favours compounds with a hit. Of some 79,000 tested, about 15% had one in any assay. A number with no mark means an inactive call. Calls of active or inactive are those of the source. Cut-off read from the data, not from the text of the source: active = growth inhibition above about 70%; inactive = the rest.

Columns and labels:
[1] = NCI Yeast Anticancer Drug Screen. Data for the rad50 strain (AID 155);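 note: 0% = growth of vehicle-only cultures of the same strain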; conditions: S. cerevisiae rad50 strain growth inhibition, active compounds read high; at 50.0 µM unless noted
Method in brief: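 Readout: growth inhibition relative to vehicle-treated cultures. Compound exposure was carried out in a genetically defined yeast strain deficient in DNA damage repair.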

[2] = NCI Yeast Anticancer Drug Screen. Data for the mec2-1 strain (AID 157); conditions: S. cerevisiae mec2-1 strain, active compounds read high; at 50.0 µM unless noted
Method in brief: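 Using mec2-1 yeast: add compound, measure growth, express inhibition versus vehicle-treated cultures.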

[3] = NCI Yeast Anticancer Drug Screen. Data for the sgs1 mgt1 strain (AID 161);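 note: 0% = growth of cultures given vehicle only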; conditions: S. cerevisiae sgs1 mgt1 strain, active compounds read high; at 50.0 µM unless noted
Method in brief: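 Growth of a repair-deficient yeast mutant was monitored after compound treatment and expressed as inhibition relative to vehicle-treated cultures.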

[4] = NCI Yeast Anticancer Drug Screen. Data for the cln2 rad14 strain (AID 165);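 note: 0% = growth equal to vehicle treated cultures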; conditions: S. cerevisiae cln2 rad14 strain, active compounds read high; at 50.0 µM unless noted
Method in brief: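 Yeast strain cln2 rad14, bearing defects in cell cycle control and DNA repair, serves as the test system; values reflect growth inhibition compared with vehicle.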

[5] = NCI Yeast Anticancer Drug Screen. Data for the bub3 strain (AID 167); conditions: S. cerevisiae bub3 mutant strain, active compounds read high; at 50.0 µM unless noted
Method in brief: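 Readout: yeast growth inhibition, expressed relative to vehicle-only wells. The test organism is a mutant strain from a panel with lesions in DNA repair or checkpoint genes.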

[6] = NCI Yeast Anticancer Drug Screen. Data for the mlh1 rad18 strain (AID 175); conditions: S. cerevisiae mlh1 rad18 strain growth inhibition, active compounds read high; at 50.0 µM unless noted
Method in brief: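 Steps: expose repair-defective yeast to compound; measure growth; express inhibition against vehicle-treated controls.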

SMILES	growth inhibition [1]	growth inhibition [2]	growth inhibition [3]	growth inhibition [4]	growth inhibition [5]	growth inhibition [6]
CCc1nc(N)nc(N)c1-c1ccc(NC2CCCCC2)c([N+](=O)[O-])c1	10.3%	14.2%	16.1%	17.9%	-6.05%	27.1%
Cn1c2cccc3nnc4cccc(c4c32)n1C	-37.1%	-9.3%	-4.9%	4.2%	-6.65%	-11.8%
CSc1ccc(C(C)=O)cc1	13.6%	5.9%	5.95%	4.6%	1.55%	3%
Cl	-13.4% and -6.25%	-29.2% and 17.5%	-10.4% and 1.8%	-0.9% and 2.2%	-5.15% and -38%	-16% and -32.6%
Nc1cccc2c1nc(NCCO)c1ccccc12	23.8%	3.5%	-15.6%	-4.5%	10.7%	49.1%
CCN(CC)c1ccc(C(c2ccc(N(CC)CC)cc2Cl)c2cccc3ccccc23)c(Cl)c1	24.8%	19.8%	30.3%	36.2%	22.4%	7.85%
Cc1ccc(Cl)cc1NC(=O)c1ccccc1	3.45%	-1.25%	-8.5%	-28.9%	-18.1%	14.8%
COc1ccc(C(=[N+]=[N-])c2ccc(OC)cc2)cc1	-4.65%	-6.85%	7.35%	-48.2%	-10.1%	4.75%
CCN1CCN(c2nc3ccccc3c3c2CCOc2ccccc2-3)CC1	-12.4%	-16.9%	-15.8%	19.1%	0.25%	6%
CC1=C(C#N)C(=C(C#N)C#N)OC1(C)Cc1ccccc1 (stereo not given)	8.25%	6.35%	24.6%	8.55%	2.85%	33.1%
CCCCC(CC)C(O)P(=O)(O)O (stereo not given)	-9.2%	-15.1%	-9.75%	-14.3%	2.8%	0.45%
COC(=O)CCC(C)C1CCC2(C)C3=C(C(=O)CC12C)C1(C)CCC(O)C(C)(C)C1=C(O)C3 (stereo not given)	81.7% (active)	74.2% (active)	77.6% (active)	79.9% (active)	70.8% (active)	83.8% (active)
Cc1[nH]c(=S)[nH]c1C	4.1%	9.5%	12.2%	10%	15.7%	12.6%
CC1=CC(C)(C)[C@H]2O[C@@]3(O)C[C@]4(C)[C@H]5C[C@@](C(C)C)(O[C@H]4c4ccoc4)O[C@H]4[C@]5(C3)O[C@@]1(O)[C@]24O	5.2%	0.45%	-11.9%	-14.8%	-13.4%	-3.5%
O=C(Oc1cccc(OC(=O)c2ccccc2O)c1)c1ccccc1O	-1.05%	-7.95%	9.8%	-30.8%	25.9%	-5.35%
O=S(=O)(Cc1nc2ccccc2[nH]1)Cc1nc2ccccc2[nH]1	-3.4%	4.25%	14.8%	-7.25%	4.95%	9.3%
C/C(CC(C)C)=N/O	3.75% and -12.1%	-3.25% and -4.35%	-17.5% and -5.85%	-23.2% and -20.5%	-0.4% and 3%	11.8% and 9.05%
CCC(C)(O)c1cn(-c2ccc(Cl)cc2)nn1 (stereo not given)	-31.4%	-32.9%	-4.4%	16.4%	-6.55%	0.25%
OC[C@H]1N[C@H](CO)[C@@H](O)[C@H]1O	1.7%	-10.2%	4.35%	16.8%	-15.6%	10.2%
Cc1ccc(S(=O)(=O)OC2C(OCc3ccccc3)OC(CO)C2O)cc1 (stereo not given)	-6%	6.65%	-9.2%	15.3%	-0.6%	-9.15%
